Source: PubChem BioAssay AID463173 (ICCB-Longwood Screening Facility, Harvard Medical School, 2010)
Among all 52,000 compounds or so, about 4,300 (8.3%) were called active. Many of the other results were omitted from the sample, so actives are more common in it than they were. A number with no mark means an inactive call. Cut-off read from the data, not from the text of the source: active = survival mostly below about 52% (no sharp cut-off); inactive = mostly above about 56%.

test system: DeltatarO mutant; experiment: growth inhibition of S. aureus wild type versus tarO mutant, primary screen, teichoic acid synthesis inhibitors, RN4220, OD600 (AID 463173); conditions: OD600, 18 h, hits give low values, screened at 18.75 µg/mL (by protocol)

SMILES	survival
COc1ccc(S(=O)(=O)Nc2cc3c(C(=O)OC(C)C)c(C)oc3c3ccccc23)cc1	38% (active)
Cc1cccc(OCCSc2nc3ccccc3n2CC(=O)N2CCOCC2)c1	44% (active)
CCN(CC)CCOC(=O)c1ccc(Nc2c3c(nc4ccccc24)CCC3)cc1	94%
Cc1cc(O)c(C(c2ccccc2)N2CCN(c3ccc(F)cc3)CC2)c(=O)n1Cc1ccco1 (stereo not drawn)	67%
Cc1cccc(-n2c(=O)c3c(c4cc(C)ccc4n3C)n(CC(=O)Nc3ccc(C)cc3C)c2=O)c1	69%
CSc1cccc(NC(=O)Cn2c(=O)n(Cc3ccccc3)c(=O)c3sc4ccccc4c32)c1	91%
COc1ccc(-n2c(CNc3ccccc3Cl)nnc2SCC(N)=O)cc1	86%
CCCOc1ccc(CN2C(=O)C(=O)c3cccc(C)c32)cc1	39% (active)
CC(CNC(=O)CN1C(=O)c2cccnc2Oc2ccc(Cl)cc21)c1ccccc1 (stereo not drawn)	90%
COC(=O)c1ccccc1NC(=O)CCC(=O)N1CCOc2ccccc21	65%
CC(C)c1ccccc1NC(=O)CN1C(=O)c2cccc3cccc1c23	40% (active)
Cc1cc(NC(=O)c2ccco2)cc(-c2nc3cc(Cl)ccc3o2)c1O	79%
Cc1c(NC(=O)c2ccc(Cl)cc2)cc(C(C)C)c(O)c1S(=O)(=O)c1ccc(Cl)cc1	75%
O=C1CC(c2ccc(Br)cc2)c2c(ccc3ccccc23)N1 (stereo not drawn)	32% (active)
CCC(=O)NC1CC(=O)N(c2ccc3c(c2)OCCO3)C1 (stereo not drawn)	82%
Cc1nn(C)c(C)c1CCNC(=O)Nc1cccc(Cl)c1C	67%
COc1ccc(CNC(=O)CSCc2nc(-c3ccccc3F)oc2C)cc1	67%
COc1ccc(N(Cc2cccs2)C(=O)COc2cccc(Cl)c2)cc1	42% (active)
CCCCOC(=O)c1ccc(NC2=NS(=O)(=O)c3ccccc32)cc1	66%
O=C(OCc1ccccc1)Sc1nnc(-c2ccccc2Cl)o1	90%

SMILES	survival
CCc1ccc2[nH]c(=O)c(CN(CCO)C(=S)NCc3ccco3)cc2c1	88%
Cc1cc(C)c(S(=O)(=O)Nc2ccc(-c3ccc(N4CCCCCC4)nn3)cc2)c(C)c1	84%
CCCCC(=O)Nc1cc2nn(-c3ccc(OCC)cc3)nc2cc1C	70%
Cc1ccc(-c2nn3c(-c4ccccc4C)nnc3c3ccccc23)cc1	40%
COc1ccc(-c2nc3ccccc3o2)cc1NC(=O)Cc1ccc(Cl)cc1	54%
CCc1ccc2oc(-c3cccc(NC(=O)COc4ccccc4Cl)c3)nc2c1	57%
O=C(CSc1ccccc1)Nc1ccc2c(c1)OCO2	100%
Cc1nn(-c2cc(N3CCOCC3)ccc2N)c(=O)c2ccccc12	76%
CCCCOc1ccc(C(=O)NCCc2csc3nc(-c4ccccc4F)nn23)cc1	84%
COc1cc(CNCCCSc2nnnn2C)cc(Br)c1OC	81%
CS(=O)(=O)N1CCc2cc(C(=O)Nc3ccc(C(F)(F)F)cc3)ccc21	76%
Cc1ccc(S(=O)(=O)NCCc2nnc3ccc(SCC(=O)Nc4ccc(F)cc4F)nn23)cc1	88%
COc1ccc(CNC(=O)c2cc3c(=O)n(Cc4cccnc4)ccc3nc2C)cc1	37% (active)
CCC(=O)N(Cc1nc2ccccc2c(=O)[nH]1)Cc1ccccc1OC	90%
Cc1cccc(-n2nnc(-c3nc(-c4cccs4)no3)c2N)c1C	60%
COc1ccccc1NC(=O)C1=C(C)Nc2nc3ccccc3n2C1c1cccc(OC)c1OC (stereo not drawn)	70%
CCCN1C(=O)c2[nH]nc(-c3ccccc3O)c2C1c1ccc(OCc2ccccc2)c(OC)c1 (stereo not drawn)	44% (active)
COc1ccc(OC)c(CNC(=O)c2cnc(N(C)C)nc2)c1	71%
Cc1noc2ncnc(N3CCCC(C(=O)Nc4cccc(C(F)(F)F)c4)C3)c12 (stereo not drawn)	93%
CSc1nn(Cc2ccc(F)cc2)c(N)c1S(=O)(=O)c1ccc(Cl)cc1	101%

SMILES	survival
Cc1ccc2c(c1)nnn2C1CCN(CC(=O)N(c2ccccc2)c2ccccc2)CC1	98%
Cc1ccccc1CNC(=O)c1ccc(CSc2nc3cccnc3n2Cc2ccccc2)cc1	55%
Cc1ccc(NC(=O)c2nc(S(=O)(=O)Cc3cccc(C)c3)ncc2Cl)cc1	-3% (active)
COc1ccc2c(c1)c(=O)c(C(=O)c1ccc(C)c(C)c1)cn2CC(=O)Nc1ccc2c(c1)OCCO2	76%
CC1(C)Oc2ccc(C(=O)Nc3ccccc3)cc2N(CC(=O)N2CCCC2)C1=O	103%
CCS(=O)(=O)c1cccc(C(=O)N2CCN(c3nc4c(C)ccc(Cl)c4s3)CC2)c1	78%
COC(=O)c1sc(-c2ccccc2)cc1NC(=O)Nc1ccc(F)cc1	21% (active)
COC(=O)c1sc(N2C(=O)c3oc4cc(C)c(C)cc4c(=O)c3C2c2ccccc2F)nc1C (stereo not drawn)	70%
CCOC(=O)c1c(NC(=O)c2cc(-c3ccc(Cl)cc3)on2)sc(C)c1C	68%
COc1cccc(NC(=O)C(=O)NCC(c2cccnc2)N2CCN(c3ccccc3)CC2)c1 (stereo not drawn)	97%
Cc1cccc(N(C)C(=O)C(Cc2ccccc2)NS(=O)(=O)c2cccc3nsnc23)c1 (stereo not drawn)	74%
CCOC(=O)/C(C#N)=C/c1ccc(-c2ccc(Br)cc2)o1	81%
O=C(COc1ccc(Br)cc1)N/N=C1\SCC(=O)N1c1ccc(F)cc1	95%
CC(C)COC(=O)Cc1c(O)c2ccccc2[nH]c1=O	39% (active)
CCOC(=O)Cn1c(-c2cccs2)cc2cc(Cl)ccc21	59%
O=C(NCc1ccccc1)c1cccc(Nc2nc3ccccc3n3nnnc23)c1	71%
Cc1ccc(C)c(Nc2nc3nonc3nc2Nc2cccc(C)c2C)c1	2% (active)
O=C(NCCc1ccccc1)C1CCN(Cc2cc3ccccc3n2Cc2ccccc2)CC1	79%
